Hits are enriched below; roughly 2.8% of the tested compounds scored in any of these assays.
proKLK7 act: activators of human kallikrein-7 zymogen; P49862; purified proKLK7, EDANS-DABCYL substrate fluorescence; 100% is mature enzyme control, 0% vehicle; activation, % at 7 µM; 370,000 tested, 0.9% active; AID 652039;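 active = activation above the mean of all tested compounds plus 3 SD, computed per campaign excluding outliers beyond control limits, cut at about 13% in these data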
Target sequence (P49862 whole entry, looked up): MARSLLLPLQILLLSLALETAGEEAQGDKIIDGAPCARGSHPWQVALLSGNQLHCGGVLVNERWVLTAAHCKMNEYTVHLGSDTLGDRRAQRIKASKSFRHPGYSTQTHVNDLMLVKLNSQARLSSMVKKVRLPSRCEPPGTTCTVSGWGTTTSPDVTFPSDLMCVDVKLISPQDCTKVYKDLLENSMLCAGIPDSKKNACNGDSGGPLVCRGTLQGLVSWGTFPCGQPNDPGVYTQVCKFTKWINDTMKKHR
MsrA inh: bovine MsrA inhibition; purified bovine MsrA, absorbance read-out; inhibition, % at 15.5 µM; 360,000 tested, 0.75% active; AID 651718; in the data active = inhibition above about 4.5%;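 also: 0% = vehicle wells with enzyme and 100% = reference inhibitor wells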
MsrA act: activators of bovine methionine sulfoxide reductase A; purified bovine MsrA, absorbance read-out; activation, % at 10.6 µM; 360,000 tested, 0.3% active; AID 602163; in the data active = activation above about 7.5%;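 also: 0% = vehicle and 100% = reference activator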
SMARCA2 activ: activators of SMARCA2 function. 370,000 tested, 1% active. activation, % at 9.1 µM. MG213 cells, MMTV-luciferase reporter, dexamethasone, overnight; in the data active = activation above about 7.8%;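 also: 0% = vehicle wells and 100% = reference activator wells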
SMARCA2 conf: confirmation of SMARCA2 (BRM) function activators; shares compounds with SMARCA2 activ; MG213 cells, MMTV-luciferase with dexamethasone, luminescence, overnight; MG213 cells expressing E1A, Rb sequestered; DMSO wells 0%, reference activator 100%; activation, % at 9.1 µM; 3,500 tested, 30% active;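 active = activation above its plate's cutoff, the mean activation of tested wells plus 3 SD, cut at about 7.9% in these data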
GAL4-VP16 Luc: counter-screen for SMARCA2 activators: GAL4-VP16 luciferase reporter activation; shares compounds with SMARCA2 activ; HEK293 GAL4-VP16 pG5luc reporter, luciferase luminescence; scaled: DMSO wells 0%, SAHA wells 100%; activation, % at 9.1 µM; 3,500 tested, 41% active; AID 686939;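 active = activation above the solvent-only control well mean plus 3 SD, averaged across control plates, cut at about 5.2% in these data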
Starred values were filed as active, the others as inactive; . = no result given.

SMILES | proKLK7 act | MsrA inh | MsrA act | SMARCA2 activ | SMARCA2 conf | GAL4-VP16 Luc
CCOc1cccc(Nc2cc3n(c(=O)n2)CCc2cc(OC)c(OC)cc2-3)c1 | 4 | 2 | -11 | -2 | . | .
O=c1[nH]c(/C=C/c2ccccc2Cl)nc2ccccc12 | -16 | 0 | -7 | 8.6* | 13* | 9.1*
Cc1ccc(CNC(=O)Nc2ccccc2)cc1 | 0 | -1 | -1 | 8.7* | 5 | 11*
Cc1cc(C(=O)Nc2nc3ccc(S(C)(=O)=O)cc3s2)c(C)o1 | -1 | 1 | -2 | 10* | 4 | 5.8*
O=C(OC12CCCN(C1)/C(=C/c1cccnc1)C2)c1ccc(F)cc1 (stereo not given) | 0 | . | . | -3 | . | .
CCCCn1nnnc1C1(C)CCC(=O)N1C1CC1 (stereo not given) | 0 | -1 | -1 | -1 | . | .
CC(=O)NCCC(=O)Nc1cc(S(=O)(=O)N2CCOCC2)ccc1N1CCCC1 | 0 | -1 | 1 | -2 | . | .
C/C(CCc1ccc2c(c1)OCO2)=N\N=C1\NC(=O)CC(C(=O)Nc2ccc(Cl)cc2)S1 (stereo not given) | 0 | 0 | -3 | 11* | -5 | 0
Cc1cc(NC(=O)CCS(=O)(=O)c2nc(-c3ccccc3)cc(C(F)(F)F)n2)no1 | 0 | 0 | -4 | 9.3* | -15 | 3
COc1ccc(-c2cn(-c3ccc(C)cc3)c(=O)n2CC(=O)Nc2ccc(OC)cc2OC)cc1 | 0 | 0 | 0 | 8.8* | -4 | 3
CC1(C)CC(=O)C=C(c2ccc(COC(=O)C(c3ccccc3)c3ccccc3)cc2)C1=O | 0 | 0 | -1 | -4 | . | .
CCc1cc(=O)oc2cc(OCC(=O)NCCCN3CCOCC3)c(Cl)cc12 | 1 | 2 | -3 | 8.4* | -1 | -1
CCOC(=O)c1ccc(-n2c(CN3CCN(CCO)CC3)nc3ccc([N+](=O)[O-])cc3c2=O)cc1 | 0 | 1 | -1 | 9.5* | 9.8* | 1
N#Cc1ccc(-c2cccnc2)nc1SCC(N)=O | 0 | 1 | -2 | 0 | . | .
N#Cc1ccc(Cn2ccc3ccc(-c4ccc5ccn(C(=O)C6CC6)c5c4)cc32)cc1 | -6 | . | . | -2 | . | .
CCOC(=O)Nc1ccc(NC(=O)c2ccccc2F)cc1 | 1 | -1 | -7 | 9.0* | 9.5* | 8.5*
Cc1cc(C)cc(C(=O)NCC(=O)OCC(=O)N2CCCC2)c1 | 0 | 0 | -2 | 8.5* | 0 | 1
CCN(CC(=O)Nc1ccc(NC(C)=O)cc1)C(=O)c1cccc(S(=O)(=O)N2CCc3ccccc3C2)c1 | 1 | 0 | 0 | 1 | . | .
COc1ccc(C(=O)Cc2nnc(C)s2)cc1 | 0 | 0 | 1 | 9.1* | 6 | 12*
CCc1nc2ccc(C(=O)Nc3ccc4c(c3)OCC(=O)N4)cn2c1N(C)Cc1nccn1C | 0 | 1 | -5 | -6 | . | .
Cc1ccc(-c2cc(-c3ccccc3Cl)[nH]n2)c(O)c1 | 0 | 0 | 6 | 8.6* | 4 | 11*
COc1ccc(-c2cc(-c3ccccc3)c(-c3ccccc3)nn2)cc1 | 0 | -1 | . | 5 | . | .
CC(C)n1c(/C=C/[C@@H](O)C[C@@H](O)CC(=O)O)c(-c2ccc(F)cc2)c2ccccc21 | -1 | 0 | -2 | 12* | 25* | 3
Cc1ccc2nc(-c3ccc(Cl)cc3)c(Cc3cccc(Cl)c3)n2c1 | -7 | 1 | -4 | 0 | . | .
Cc1ccc(S(=O)(=O)CCOC(=O)CNC(=O)OCc2ccccc2)cc1 | 0 | 0 | -2 | -2 | . | .
SMILES | proKLK7 act | MsrA inh | MsrA act | SMARCA2 activ | SMARCA2 conf | GAL4-VP16 Luc
Nc1ncnc2c1ncn2C1O[C@H](CO)[C@@H](O)[C@@H]1O (stereo not given in full) | 0 | -1 | 0 | -1 | . | .
Cc1cc(C)n2c(NC3CCCC3)c(-c3cc4ccccc4o3)nc2n1 | -7 | 2 | -3 | 8.6* | 8.0* | 6.7*
O=C(NC(=S)N1CCc2ccccc21)c1ccccc1 | 0 | 3 | -4 | 8.5* | 2 | 1
O=C(NC(=S)Nc1cccc(O)c1)C1CCCCC1 | 0 | 0 | -11 | 8.2* | 3 | 6.2*
COC(=O)c1sc(NC(=O)c2ccncc2)nc1C | 0 | 4 | -6 | -1 | . | .
COc1cc(/C=N/NC(=O)c2cccs2)ccc1O | 0 | 1 | -9 | -1 | . | .
COc1ccc(C/C(N)=N/n2cnnc2)cc1 | 1 | 0 | -2 | 6 | . | .
O=C(c1ccc(-c2cc(Cl)ccc2Cl)o1)N1CCOCC1 | 1 | 0 | -10 | 8.8* | 3 | 2
c1ccc(CNc2ncnc3nc[nH]c23)nc1 | -1 | 0 | -1 | -5 | . | .
CCOC(=O)C1(C)CCCN(C(=O)C(c2ccccc2)c2ccccc2)C1 (stereo not given) | 0 | 1 | -1 | -3 | . | .
O=C(Nc1ccccc1Cl)c1cc(C2CCCCN2C(=O)c2ccccc2)on1 (stereo not given) | 0 | -1 | -2 | -2 | . | .
CCCC(=O)Nc1ccc(-c2csc(NNC(C)=O)n2)cc1 | -3 | -1 | -7 | 12* | -2 | 2
C=CCOc1ccc(/C=N/Nc2ccccn2)cc1OC | 0 | 5 | -9 | 9.0* | 9.2* | 11*
COc1ccc(OC)c2nc(-c3ccc4c(c3)OCO4)ccc12 | 1 | 0 | -2 | 8.6* | 8 | 16*
COc1ccc(OCCSc2nc(N)cc(N)n2)cc1 | 0 | -1 | -4 | 11* | 8.6* | 8.5*
N/C(=N\OC(=O)Cc1ccc(Cl)cc1)c1ccccn1 | 0 | -1 | 0 | 5 | . | .
C/C(CC(=O)Nc1ccc(Cl)c(C(F)(F)F)c1)=N\NC(=O)c1cccc(O)c1 | -1 | 1 | -5 | 10* | 0 | 1
C=CCN(C(=O)c1csnn1)C(C(=O)NCc1ccc(F)cc1)c1sccc1C (stereo not given) | 0 | 0 | -9 | 8.0* | -3 | -2
c1ccc(Oc2ccccc2-c2cc(NCCc3cccnc3)n3nccc3n2)cc1 | -10 | 0 | -2 | 2 | . | .
COCCCn1c(=S)[nH]c2sc3c(c2c1=O)CCCC3 | 0 | 2 | 5 | -3 | . | .
CCCNC(=O)C1(C)CCCN(C(=O)c2cccc(Cl)c2)C1 (stereo not given) | 0 | 2 | -1 | 9.3* | 0 | 1
CC1(C(=O)Nc2ccc3c(c2)OCCO3)CN(S(C)(=O)=O)CC(=O)N1Cc1cccs1 (stereo not given) | 0 | 0 | . | 1 | . | .
CC(=O)c1cnc2cc(-c3ccccc3)nn2c1C | 1 | 0 | -3 | 2 | . | .
O=C1Nc2c(ccc(Cl)c2Cl)C(=O)C1(F)c1ccccc1 (stereo not given) | 0 | 0 | -5 | 8.3* | -3 | 0
COc1ccc(-c2nc(C#N)c(NCC3CCCO3)o2)cc1 (stereo not given) | -2 | 1 | -2 | 10* | 9.7* | 4
CC(C)CCN1CC(C(=O)NCCC2=CCCCC2)CC1=O (stereo not given) | 0 | 0 | -3 | 8.1* | 2 | 2
N#Cc1ccccc1OCC(=O)Nc1ccc2c(c1)OCO2 | 0 | -1 | 1 | 9.0* | 18* | 7.6*
CCn1cc(C(=O)O)c(=O)c2cc(F)c(N3CCN(C(=S)NC(=O)c4ccccc4Cl)CC3)cc21 | 0 | 1 | -4 | 9.1* | 3 | 2

Bioassay records: PubChem BioAssay, The Scripps Research Institute Molecular Screening Center
